Assay outcomes from PubChem.
The list is not random: actives were taken first. Their share in the collection is about 4.2%.
VDR inhibitor = blocks the human vitamin D receptor. P11473. VDR-SRC2-3 peptide fluorescence polarization, 2 h. Potency, µM, inactives show max response, negative = inhibition, actives largely listed as inhibitors. actives 0.93% (n = 400,000). AID 504847
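Two reagent solutions held at 4 deg C in the dark were dispensed, compounds pinned at 23 nl, and the mixture incubated 2 h at room temperature. Read-out: fluorescence polarization of VDR–SRC2-3 peptide binding.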
Sfp PPTase inh = Sfp phosphopantetheinyl transferase inhibition; Biochemical Sfp PPTase activity, qHTS; actives 3.5% (n = 310,000); Potency, µM, for inactives: largest response in the series, negative = inhibition, actives largely listed as inhibitors; Q9F4F7;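 further: the enzyme is Sfp with the accession as filed and its product quenches rhodamine fluorescence; 0% = enzyme reaction without inhibitor and -100% = no enzyme wells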
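After 15 min at room temperature with compound, 15 nM Sfp received 5 uM rhodamine-CoA plus 12.5 uM BHQ-2-ybbR (50 mM Hepes pH 7.6, 10 mM MgCl2). Rate came from the fluorescence difference over 30 min, ex 525/em 598 nm.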
PLK1 PBD block = inhibitors of human PLK1 polo-box domain binding; Plk1 PBD binding of FITC phosphopeptide, fluorescence polarization; Potency, µM, inactives show max response, negative = inhibition, most hits filed as inhibitors; actives 2.8% (n = 360,000); further: series mostly up to about 57 µM; nearly all actives have a fitted effect of over 65% in size
ALOX12 inh = inhibitors of human 12S-lipoxygenase ALOX12; AID 1671190; actives 1.1% (n = 580,000); Potency, µM (series often up to 108 µM), inactives show at the top dose activity change, negative = inhibition, actives largely listed as inhibitors; P18054; purified 12hLO, xylenol orange hydroperoxide absorbance
Target sequence (P18054 whole entry, looked up): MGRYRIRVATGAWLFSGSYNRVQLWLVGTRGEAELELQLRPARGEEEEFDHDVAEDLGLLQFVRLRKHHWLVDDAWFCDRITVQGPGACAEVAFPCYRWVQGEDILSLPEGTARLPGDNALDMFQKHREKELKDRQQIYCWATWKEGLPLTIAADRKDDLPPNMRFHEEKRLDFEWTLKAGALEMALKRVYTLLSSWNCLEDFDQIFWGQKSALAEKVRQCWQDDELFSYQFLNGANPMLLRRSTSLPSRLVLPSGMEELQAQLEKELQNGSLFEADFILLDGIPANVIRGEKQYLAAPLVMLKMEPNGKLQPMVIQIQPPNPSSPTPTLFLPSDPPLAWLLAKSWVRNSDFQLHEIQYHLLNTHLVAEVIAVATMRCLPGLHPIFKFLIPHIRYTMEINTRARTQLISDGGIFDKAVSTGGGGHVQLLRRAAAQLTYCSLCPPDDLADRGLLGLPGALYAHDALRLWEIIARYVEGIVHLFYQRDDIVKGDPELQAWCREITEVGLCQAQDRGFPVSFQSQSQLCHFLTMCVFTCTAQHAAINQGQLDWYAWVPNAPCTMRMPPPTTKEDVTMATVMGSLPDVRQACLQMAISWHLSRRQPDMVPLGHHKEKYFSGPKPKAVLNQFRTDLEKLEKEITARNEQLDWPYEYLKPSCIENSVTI
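Hydroperoxide product was detected by ferrous iron/xylenol orange as the 573 to 405 nm absorbance ratio. Arachidonic acid at 40 uM (final) was turned over for 30 min at room temperature by 150 nM human 12hLO, pH 7.0 Hepes buffer, after 15 min compound preincubation.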
The depositor's hits bear a star; ! = a repeat was not active; [ ] = dose if it differs, or a comment. The call rests on the fitted dose curve; in most records, active means well fitted curve in the direction sought with a large enough effect; inconclusive means small, poorly fitted or top-dose-only effect, or another doubt; inactive means no such curve, though single readings can be large; an effect the other way counts as inactive or inconclusive. Unless noted, on the % scale 0 is the no-effect control and ±100 the full control effect; potency means the concentration at half of the fitted maximal effect.

How did CC(=O)n1c(C=Nc2ccc(Cl)cc2)c(O)c2ccccc21 do in these assays?
VDR inhibitor: 7.3%; Sfp PPTase inh: inconclusive; PLK1 PBD block: 6.7µM*; ALOX12 inh: inconclusive

What do the screens show for `O=C(Cn1sc2ccccc2c1=O)NC12CC3CC(CC(C3)C1)C2`?
VDR inhibitor: inconclusive; Sfp PPTase inh: 2.51µM*; PLK1 PBD block: 2.99µM*

What do the screens show for `NC(CCCP(=O)(O)O)C(=O)O` (stereo not given)?
VDR inhibitor: -6.7%

How did COc1ccccc1N1CCN(/N=C\c2ccc(C)o2)CC1 do in these assays?
VDR inhibitor: -6.7%; Sfp PPTase inh: 79.4µM*; PLK1 PBD block: -6.3%; ALOX12 inh: 0.0%

What do the screens show for `CC(=O)c1cnc2c(C(=O)O)cnn2c1C`?
VDR inhibitor: 12.3%; Sfp PPTase inh: inconclusive; PLK1 PBD block: -4.4%; ALOX12 inh: -18.9%

What do the screens show for `C[C@@H]1CN(C(=O)c2csc(CN(C)C)n2)C[C@@]1(O)C1CCC1`?
ALOX12 inh: 69.2%

Results for CC(C)c1ccccc1NC(=O)COC(=O)/C=C/c1cccc([N+](=O)[O-])c1 ?
VDR inhibitor: inconclusive; Sfp PPTase inh: -2.3%; PLK1 PBD block: 15µM*; ALOX12 inh: -10.4%

Results for CCOc1ccccc1NC(=O)c1ccc2nccnc2c1 ?
VDR inhibitor: 6.4%; Sfp PPTase inh: 5.4%; PLK1 PBD block: -7.5%; ALOX12 inh: -1.9%

How did Cc1cc(NS(=O)(=O)c2ccc(NC(=S)NC(=O)c3ccc(F)cc3)cc2)no1 do in these assays?
VDR inhibitor: -11.0%; Sfp PPTase inh: 8.4%; PLK1 PBD block: -18.3%; ALOX12 inh: 25.1µM*

How did O=C(NC1CC1)[C@@H]1CN(CCCc2ccccc2)C[C@H]1CO do in these assays?
ALOX12 inh: 66.5%

What do the screens show for `S=c1nccc(-c2ccc(Cl)cc2)[nH]1`?
VDR inhibitor: inconclusive; Sfp PPTase inh: -10.6%; PLK1 PBD block: 1.5µM*; ALOX12 inh: 12.6µM*

What do the screens show for `Cc1nc(C(=O)N(C)C)nn1-c1ccc(Cl)cc1Cl`?
VDR inhibitor: 2.6%; Sfp PPTase inh: 16.3%; PLK1 PBD block: -8.2%; ALOX12 inh: inconclusive

How did O=C(NCC(c1ccccc1)c1c[nH]c2ccccc12)c1ccncc1 (stereo not given) do in these assays?
ALOX12 inh: 63.9%

How did O=C(CSc1nc2[nH]c(=O)cc(O)c2s1)Nc1nncs1 do in these assays?
VDR inhibitor: -15.3%; PLK1 PBD block: 29.9µM*; ALOX12 inh: 26.3%

Results for CN(CC(=O)Nc1n[nH]c(=S)s1)S(=O)(=O)c1cccc2cccnc12 ?
VDR inhibitor: -1.4%; Sfp PPTase inh: 39.8µM*; PLK1 PBD block: 29.9µM*; ALOX12 inh: inconclusive

What do the screens show for `CC1CN(C(=O)/C=C/c2ccc([N+](=O)[O-])s2)CC(C)O1` (stereo not given)?
VDR inhibitor: 10.5%; Sfp PPTase inh: 15.2%; PLK1 PBD block: -21.1%; ALOX12 inh: -20.8%

Results for COc1ccc(NC(=O)CN(C)C(=O)CCc2ccccc2)cc1 ?
VDR inhibitor: 14.8%; Sfp PPTase inh: 17.2%; PLK1 PBD block: -5.1%; ALOX12 inh: -16.8%

Results for COc1ccc(S(=O)(=O)N2CC=C(C(=O)Nc3ccc(NC(C)=O)cc3)CC2)cc1 ?
VDR inhibitor: -17.6%; Sfp PPTase inh: 10.5%; PLK1 PBD block: -14.7%; ALOX12 inh: 21.9%

What do the screens show for `Cc1oc(-c2ccc3c(c2)OCCO3)cc1C(=O)NC(Cc1ccccc1)C(=O)O` (stereo not given)?
VDR inhibitor: inconclusive; Sfp PPTase inh: 22.4µM*; PLK1 PBD block: inconclusive; ALOX12 inh: -26.5%

What do the screens show for `COc1ccc2cc(CNc3ccc(C)cc3)c(=O)n(CC(=O)Nc3ccc(C)cc3C)c2c1`?
ALOX12 inh: 7.94µM*

What do the screens show for `COc1cccc(N(CC(=O)N2CCOCC2)S(C)(=O)=O)c1`?
VDR inhibitor: -20.3%; Sfp PPTase inh: 21.4%; PLK1 PBD block: -14.5%; ALOX12 inh: 111.4%

Results for CCCCOc1ccc(/C=C/C2=CC(C)(C)NC(=S)N2)cc1OCC ?
VDR inhibitor: -20.3%; Sfp PPTase inh: 14.0%; PLK1 PBD block: -20.8%; ALOX12 inh: inconclusive

Results for S=C(NN=C(c1ccccc1)c1ccccn1)N(Cc1ccccn1)Cc1ccccn1 ?
VDR inhibitor: -23.8%; PLK1 PBD block: inconclusive; ALOX12 inh: 44.7µM*

Results for CCc1c(-c2ccc(Cl)cc2)ncn1Cc1cccc(-c2ccccc2)c1 ?
PLK1 PBD block: -18.2%; ALOX12 inh: 8.91µM*

Results for O=C(Cn1c(=O)sc2ccccc21)Nc1ccc(O)cc1 ?
VDR inhibitor: 4.3%; Sfp PPTase inh: 79.4µM*; PLK1 PBD block: -4.9%; ALOX12 inh: 4.2%

Results for COc1ccccc1-c1ccnc(-n2ncc(C(=O)N(C)CCc3ccccn3)c2C)n1 ?
ALOX12 inh: 6.3%

What do the screens show for `Clc1ccccc1-c1cncnc1NCc1cccs1`?
VDR inhibitor: inconclusive; Sfp PPTase inh: -16.8%; ALOX12 inh: 35.5µM*

Results for CCOC(=O)Cc1cnc(NC(=O)CSc2nc(N)cc(=O)[nH]2)s1 ?
VDR inhibitor: inconclusive; Sfp PPTase inh: 14.2%; PLK1 PBD block: 16.8µM*; ALOX12 inh: -14.7%

What do the screens show for `CC(=O)N1CCN(C(=O)CNC(=O)c2cccs2)CC1`?
VDR inhibitor: -6.2%; PLK1 PBD block: 1.7%; ALOX12 inh: -3.1%

What do the screens show for `COc1ccc(S(=O)(=O)N2CN(Cc3ccco3)c3nc4ccccc4nc32)cc1`?
VDR inhibitor: -3.9%; Sfp PPTase inh: 56.2µM*; PLK1 PBD block: -26.7%; ALOX12 inh: -8.6%

Results for COc1ccc(OC)c(NC2c3ncccc3C(=O)N2Cc2ccco2)c1 (stereo not given) ?
VDR inhibitor: -6.1%; Sfp PPTase inh: -7.2%; PLK1 PBD block: -12.9%; ALOX12 inh: inconclusive

How did Cc1cc(=O)[nH]c(SCC(=O)C23CC4CC(CC(C4)C2)C3)c1C#N do in these assays?
VDR inhibitor: inconclusive; Sfp PPTase inh: -65.5%; PLK1 PBD block: 23.8µM*; ALOX12 inh: 0.0%

How did CCC(CC)NC(=O)/C=C/c1ccc(Cl)cc1 do in these assays?
ALOX12 inh: 15.2%

How did CC(C)CCNC(=O)C1(C)CCN1Cc1ccc2ccccc2c1 (stereo not given) do in these assays?
PLK1 PBD block: 6.3%; ALOX12 inh: -0.1%

How did Cn1c(=O)c2c(nc(SCC(=O)N3CCOCC3)n2Cc2ccc(Cl)cc2Cl)n(C)c1=O do in these assays?
ALOX12 inh: 8.5%

Results for N#C/C(=C\c1ccc(O)c(O)c1)C(=O)Nc1ccccc1 ?
VDR inhibitor: 12.6µM*!; Sfp PPTase inh: -17.3%; PLK1 PBD block: 5.4%; ALOX12 inh: 50.1µM*

How did COc1cccc(/C=C2\SC(=S)N(CCCC(=O)Nc3ccc(C(=O)O)cc3)C2=O)c1 do in these assays?
VDR inhibitor: -14.0%; Sfp PPTase inh: -11.1%; PLK1 PBD block: -16.0%; ALOX12 inh: -28.2%
